Screens (PubChem BioAssay)
An excerpt weighted towards active compounds, which were near 18% of everything screened.
IL1B secr inh = qHTS for Inhibitors of Inflammasome Signaling: IL-1-beta AlphaLISA Primary Screen; 360,000 tested, 4.7% active; AID 743279, 2014; THP-1 LPS/ATP IL-1B secretion, AlphaLISA, 16 h; stronger effect = lower value; activity change, % at 57.5 µM; in the data active means activity change below about -50%; inconclusive means mostly about -30% to -49%
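Secreted IL-1B measured by AlphaLISA bead assay after 16 h compound exposure of THP-1 cells; compounds (final up to 57.5 uM) added 1 h before LPS (250 ng/mL) and ATP (1.25 mM) stimulation; lower signal means less secretion.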
TGFb SMAD3 inh = qHTS for Inhibitors of TGF-b. HepG2 CAGA-GFP TGF-b/SMAD3 reporter, GFP fluorescence, 18 h; TGF-beta stimulated, 500 pg/mL final. Potency, µM (titrated, usually from 46.1 µM), most hits filed as inhibitors. 410,000 tested, 1.2% active; further: nearly all actives have a fitted effect of over 65% in size
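TGF-beta reporter screen: HEPG2 CAGA-GFP, 1% FBS, 500 pg/mL TGF-beta final, 18 h; per-cell GFP summed per well; curves fitted and categorized by class.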
TDP1 inh = qHTS Assay for Inhibitors of Tyrosyl-DNA Phosphodiesterase (TDP1) | Tyrosyl-DNA phosphodiesterase 1 (Homo sapiens), Q9NUW8 | recombinant TDP1, AlphaScreen DNA substrate cleavage | Potency, µM (titrated, usually from 130 µM), usual class: inhibitors | 350,000 tested, 0.28% active | AID 485290, 2010; further: nearly all actives have a fitted effect of over 40% in size
Target sequence (Q9NUW8 whole entry, looked up): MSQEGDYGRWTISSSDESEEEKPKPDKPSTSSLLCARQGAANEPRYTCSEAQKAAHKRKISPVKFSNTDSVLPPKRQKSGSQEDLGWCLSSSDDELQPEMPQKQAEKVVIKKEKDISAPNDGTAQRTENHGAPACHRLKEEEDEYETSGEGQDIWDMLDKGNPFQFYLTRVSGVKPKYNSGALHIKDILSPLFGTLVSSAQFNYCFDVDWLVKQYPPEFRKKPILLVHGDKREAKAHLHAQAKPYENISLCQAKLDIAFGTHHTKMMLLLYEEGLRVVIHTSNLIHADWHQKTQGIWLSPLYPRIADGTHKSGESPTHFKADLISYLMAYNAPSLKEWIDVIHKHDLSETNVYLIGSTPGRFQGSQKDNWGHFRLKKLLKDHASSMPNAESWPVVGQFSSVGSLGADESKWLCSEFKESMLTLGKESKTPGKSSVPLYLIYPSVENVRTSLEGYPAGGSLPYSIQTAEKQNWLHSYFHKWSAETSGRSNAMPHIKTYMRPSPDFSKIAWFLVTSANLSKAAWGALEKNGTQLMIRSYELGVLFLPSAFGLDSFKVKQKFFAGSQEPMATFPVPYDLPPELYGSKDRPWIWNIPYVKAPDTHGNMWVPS
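Enzyme-compound mixtures sat 15 min at room temperature, followed by a 5 min reaction with 15 nM final substrate and 10 min with AlphaScreen beads. Recombinant human Tdp1 was used at 1 nM final.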
DT40 TDP1 no CPT = qHTS for Inhibitors of human tyrosyl-DNA phosphodiesterase 1 (TDP1): qHTS in cells in absence of CPT; Potency, µM (top dose mostly 46.2 µM), actives largely listed as inhibitors; DT40 Tdp1-/- hTDP1 cells, no CPT, ATP luminescence, 48 h; 420,000 tested, 15% active; further: nearly all actives have a fitted effect of over 55% in size
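DT40 Tdp1-/-;hTDP1 cells, no CPT (DMSO vehicle only), 400 cells/well; compounds pin-transferred; ≥48 hr, 37 °C; CellTiter-Glo 30 min RT dark, luminescence read.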
TDP1 cell CPT = qHTS for Inhibitors of human tyrosyl-DNA phosphodiesterase 1 (TDP1): qHTS in cells in presence of CPT | 420,000 tested, 12% active | Potency, µM (titrated, usually from 46.2 µM), most hits filed as inhibitors | AID 686979, 2013 | chicken DT40 Tdp1-/-;hTDP1 cells + 20 nM CPT, ATP luminescence, 48 h; further: nearly all actives have a fitted effect of over 55% in size
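Cell growth measured by CellTiter-Glo luminescence after a minimum 48 h, 37 C compound exposure with 20 nM CPT in Tdp1-knockout DT40 cells stably expressing hTDP1, seeded 400/well; qHTS titration format.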
HepG2 tox = qHTS for Inhibitors of TGF-b: Cytotox Counterscreen; HepG2 CAGA-GFP viability, ATP luminescence, 18 h; 410,000 tested, 0.76% active; Potency, µM (highest dose often 46.1 µM), most hits filed as cytotoxic; AID 588856, 2011
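CellTiter-Glo luminescence gave cytotoxicity after 18 hours at 37 degrees C. The cells were HepG2 CAGA-GFP in 1% FBS DMEM, stimulated with 500 pg/mL TGF-beta after compound addition. %Activity was normalised to no-cell wells (complete cell-killing) and DMSO (no toxicity), and curves were fitted and classified.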
Numbers stand for hits; - = inactive; ? = inconclusive; . = no result given; ! = a repeat was not active; [ ] = dose if it differs, or a comment. Unless noted, the call rests on the fitted dose curve; in most records, active means well fitted curve in the direction sought with a large enough effect; inconclusive means small, poorly fitted or top-dose-only effect, or another doubt; inactive means no such curve, though single readings can be large; an effect the other way counts as inactive or inconclusive.

SMILES	IL1B secr inh	TGFb SMAD3 inh	TDP1 inh	DT40 TDP1 no CPT	TDP1 cell CPT	HepG2 tox
Cc1ccc(Cc2c(-c3cccc(Br)c3)nc3ccc(Br)cn23)cc1	-	-	.	-	-	-
O=c1c2ccccc2c(C=Nc2ccccc2O)c(O)n1-c1nccs1	-	-	-	?	-	-
Cc1cccnc1NC(=O)c1ccccc1NC(=O)C(C)(C)C	-	-	-	-	-	-
Cc1cc(N(C)C)ccc1/C=C/c1ccnc2ccccc12	.	-	.	7.9µM	11µM	-
Cc1ccc(-c2nn(CC(=O)NCC3CCCO3)c(=O)c3ccccc23)cc1 (centres undefined)	-	-	-	-	-	-
CCOc1ccc(N(C)C(=O)C2CCN(S(=O)(=O)c3c(C)noc3/C=C/c3ccc(C)cc3)CC2)cc1	.	?	-	5.8µM	4.1µM	-
O=C(c1ccc(COc2ccccc2Br)cc1)N1CCCCCC1	-	-	-	16µM	?	-
CC(C)Oc1cccc(C2CC(=O)Nc3cc4c(cc32)OCO4)c1 (centres undefined)	.	?	-	2.6µM	2.6µM	-
CC(=O)Nc1ccc(S(=O)(=O)N2CCN(c3ccc([N+](=O)[O-])cc3)CC2)cc1	-	-	.	21µM	23µM	-
O=C(c1ccco1)N1CCN(C(=O)c2cn(-c3ccccc3)nc2-c2ccccc2)CC1	-	-	-	-	-	-
CCC(=O)N(CCC(c1ccc(C)cc1)c1ccco1)Cc1ccco1 (centres undefined)	-	-	-	23µM	?	-
Cc1cccc(C)c1NC(=O)CCSc1nc(-c2ccc3c(c2)OCO3)cc(C(F)(F)F)n1	.	-	-	.	.	-
CCc1cnc2c(c1SCC(=O)NCc1ccccc1)c(=O)n(C)c(=O)n2C	.	-	-	?	12µM	-
OC(CNCCc1ccc(C(F)(F)F)cc1)COc1ccc2ccccc2c1 (centres undefined)	-101	?	-	-	?	-
CC1Cc2ccccc2N1C(=O)CSc1nnc2c(n1)[nH]c1ccccc12 (centres undefined)	-	-	-	21µM	?	-
CC(C)c1ccc(S(=O)(=O)/N=C2/C=C(Sc3ncn[nH]3)C(=O)c3ccccc32)cc1	-100.1	7.94µM	-	3.26µM	2.59µM	10µM
CC(C)CNS(=O)(=O)c1ccc(N2CCCCS2(=O)=O)cc1	.	-	-	?	?	-
CC1CCc2[nH]c3ccc(C(=O)N(C)CC(=O)Nc4ccc(F)cc4)cc3c2C1 (centres undefined)	-	-	-	10.3µM	?	-
Cc1ccc(NC(=O)CSc2nnc3nc(C)cc(C)n23)cc1	.	-	-	-	-	-
CSc1ccc(CN2CCC(C)(Oc3cccc(F)c3)C2)cc1 (centres undefined)	-	-	.	?	?	-
Fc1ccc2[nH]c3c(N4CCc5ccccc5C4)ncnc3c2c1	?	?	-	1.8µM	1.8µM	-
Cc1[nH]n(-c2ccccc2)c(=O)c1/C=N/NC(=O)c1cccc([N+](=O)[O-])c1	-	?	-	0.65µM	0.26µM	-
COc1ccc(NC(=O)CN2C(=O)CC(c3ccc(C)c(C)c3)=Nc3ccccc32)cc1OC	.	?	-	?	?	-
CC(C)C[C@@H](CN1CCC[C@H]1CN1C(=O)C(=O)NC[C@@H]1Cc1ccccc1)N1C[C@H](Cc2ccccc2)N(CC2CCCCCC2)C(=O)C1=O	-80	.	.	?	18µM	.
COc1ccc(-n2nc(C(=O)NCC(=O)N3CCC(C)CC3)c3ccccc3c2=O)cc1Cl	-	-	-[0.0935 µM]	?	?	-
SMILES	IL1B secr inh	TGFb SMAD3 inh	TDP1 inh	DT40 TDP1 no CPT	TDP1 cell CPT	HepG2 tox
COc1cc(OC)c(OC)cc1/C=N/NC(=S)NCC1CCCO1 (centres undefined)	-	-	-	?	7.3µM	-
COc1cccc(CCNC(=O)c2cnc3sc(N4CCCC4)nn3c2=O)c1	.	?	-	16µM	15µM	-
COc1ccc(-c2cc(C(=O)OCC(=O)c3c(N)n(C)c(=O)n(C)c3=O)c3ccccc3n2)cc1	-53.5	-	-	1.64µM	4.11µM	-
CC1CCCN(C(c2cccs2)c2nnnn2Cc2ccccc2)C1 (centres undefined)	-	-	-	?	?	-
COc1ccc(-c2cn(CC3CCCCC3)nn2)cc1	-	-	.	-	-	-
COc1ccccc1NS(=O)(=O)c1cc(NC(=O)c2ccc(NC(C)=O)cc2)ccc1N1CCOCC1	-	?	.	5.8µM	2.3µM	-
Cn1c(=O)c(=O)n(C)c2cc(S(=O)(=O)N3CCN(c4ccccc4)CC3)ccc21	.	-	-	-	?	-
Cc1ccc(N2C(=O)C(Cc3ccc(O)cc3)NC2=S)cc1C (centres undefined)	-	-	-	-	-	-
CC[C@]12c3[nH]c4ccc(OC)cc4c3CCN1C(=O)C(CC(=O)NCC13CC4CC(CC(C4)C1)C3)C[C@@H]2C(=O)N1CCN(C(=O)c2ccco2)CC1 (some centres undefined)	-54.8	?	-	8.2µM	11.6µM	-
COc1cccc(S(=O)(=O)Nc2ccc3c(c2)C(=O)N(C)C[C@H](OC)[C@H](C)CN(Cc2ccccc2F)[C@@H](C)CO3)c1	?	.	.	8.2µM	9.2µM	.
CCOC(=O)[C@H](CCc1ccccc1)N[C@@H](C)C(=O)N1Cc2ccccc2C[C@H]1C(=O)O	-	-	.	0.26µM!	?	-
Cc1cc(C)n(CCNS(=O)(=O)c2ccc(C)c(C)c2)n1	-	-	-	-	-	-
COc1ccc(-c2ccnc(SCC(=O)c3ccc(Br)cc3)n2)cc1	-	-	-	?	?	-
CCC(C)(C(=O)NC1CCCCC1)N(C(=O)CNC(=O)c1ccccc1)c1c(C)n(C)n(-c2ccccc2)c1=O (centres undefined)	-	-	-	-	-	-
CCOC(=O)CCCCCC(=O)Nc1ccc2c(c1)C(=O)N([C@@H](C)CO)C[C@@H](C)[C@H](CN(C)C(=O)Nc1ccccc1)OCCCC[C@H](C)O2	-	-	.	-	-	-
CC1CC(C)CN(C(=O)c2ccc3c(c2NCCO)C(=O)c2ccccc2C3=O)C1 (centres undefined)	-	-	-	23µM	29µM	-
CC1=C(C(N)=O)C(c2ccccc2F)n2nc(-c3ccc(Cl)cc3)nc2N1 (centres undefined)	.	-	-	-	-	-
COc1cccc(CNC(=O)CCn2ccc3cc(S(=O)(=O)N4CCC(C)CC4)ccc32)c1	?	-	-	-	?	-
CN(N=O)c1ccc(/C=C2\C=Cc3ccccc32)cc1	.	-	.	-	-	-
CC1=C(C(=O)OCc2ccccc2)N2C(=O)[C@@H](NC(=O)OCc3ccccc3)[C@H]2SC1	.	-	.	?	?	-
Cc1ccc(S(=O)(=O)N2CCCC2)cc1C(=O)NCc1ccccn1	-	-	-	-	-	-
Cc1cc(C)c2c(=O)n(CC(=O)Nc3ccc(Cl)cc3)sc2n1	-	?	.	2.6µM	4.1µM	-
